In the supplement of paper PMC11417369:
± gives the standard deviation of the averaged measurements. Whole data set: some 25,000 sequences, median “ln(normalized median fluorescence intensity)” near 7.9, cut for the highest 2% near 11. Shown is part of a subset that was picked to be rich in the highest values.

Test system: PfAP2-I AP2 domain 3 (GST-tagged)
Test: gcPBM binding intensity (ln(normalized median fluorescence intensity)); higher = stronger DNA binding
In short: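 GST-tagged P. falciparum DNA-binding domains produced in E. coli were incubated for 1 h on an Agilent 4 × 180k array of primer-extended double-stranded 36-bp intergenic genomic probes with negative controls. Binding intensity is the highest Masliner-normalised natural-log median intensity across replicate spots of either probe orientation, with bound protein detected by Alexa488 anti-GST antibody at 488 nm.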

Row | Sequence | gcPBM binding intensity (ln)
1 | ATTTATATAAAGAATGTACACACAGAAATGCACCCA [CACACA_site8715] | 11 ± 0.83
2 | AGAATTTTAGATTTAGCACACATTTTTTTTTTTTTT [CACACA_site4081] | 8.34 ± 0.45
3 | TTTTTAATATATTAGGTGCACAATAATACACTTTAT | 11.51 ± 0.064
4 | AATAGTCGTGTGCATACACACCTTAACTATAATATA [CACACA_site6636] | 8.83 ± 0.2
5 | AATATATTTTTTTTTTGTACATATTGTAAAATAATA [XGTACX_site6805] | 7.83 ± 0.22
6 | AAATATAATATATGCACACATACATACAGATATATA [CACACA_site4235] | 9.22
7 | TAAAATAAATTGTGCACACATATTTATAAATATGAA [CACACA_site2331] | 11.3 ± 0.35
8 | ATATATATATAATAAGTGCAAAAAAAAGAAAAAAAT | 10.18 ± 0.035
9 | ATTATTATTAATCTTGTGCACATATATTTTAATTAG | 10.6 ± 0.23
10 | TTATTTATTTATATAGTGCAATAAACACATAAATAG | 10.8 ± 0.47
11 | ATATTTTATATATTTGTGCACAATATTATAATATAT | 11.04 ± 0.049
12 | TCAAAATATCCAAAAGAATAAAGAAAAAAAAAAAGA [CACACA_negctrl_site1377] | 7.5 ± 0.41
13 | GATTATTTCTAAAAAGTGCATATTTAAAAATCTCCT | 9.815 ± 0.035
14 | TATATATAATATTATACACACATATCTGCATAATAT [CACACA_site4202] | 8.13 ± 0.49
15 | TTGTTCTTTTTTTTTTTATTTTTTAATTTGAAAAGA [CACACA_negctrl_site209] | 7.72 ± 0.5
16 | TAAATAAATAAAAATAGTACATAATTATTATTATTA [XGTACX_site4981] | 7.42 ± 0.22
17 | TTATTTTATTTTTTTGTGCACATATATATTTATAAA [GTGCAC_site9615] | 10.86 ± 0.028
18 | CATATATAAAATATATGTACTTATAGAACATAATTT [XGTACX_site1936] | 7.3 ± 0.35
19 | AAAAAAAAAAAAAAAAAAAGAAAAGAAAATAGGGTT [GTGCAC_negctrl_site421] | 8.96 ± 0.22
20 | AGTAGATTTTTATTAGTGCATTTTATACTACAAAAA | 9.71 ± 0.24
21 | ATCATCTTTATTCAAGTGCACTGAAAATTTTTTATA [GTGCAC_site9801] | 11.1 ± 0.32
22 | TTTTTTTTTTTTAATGCACACAGTGAACTTTTACTT [CACACA_site3567] | 11.3 ± 0.36
23 | TATTTATAAATGAACACACACGCAATTTGAATCGAA [CACACA_site3371] | 8.04 ± 0.46
24 | ATATTTCTGTGTGGATGTACATTATTAGCAGGCTTT [XGTACX_site6496] | 8.12 ± 0.73

Row | Sequence | gcPBM binding intensity (ln)
25 | TATATACATATATGCACACAAAAAAATATATATTTT [CACACA_site1729] | 8.99 ± 0.11
26 | AAATTAAAGATAAAAGTGCAAAATTATAAATTTATT | 9.64 ± 0.071
27 | GTTTTTAAGAAAAACACACACTCCTGTTATTTTATA [CACACA_site3696] | 7.67 ± 0.72
28 | TGAAAAATATAAGGTTGTACTTACATCGGGAATAAT [XGTACX_site4701] | 8.05 ± 0.55
29 | ATAGAAGGCAACTTGGTGCACAAAAAAAAAAATAAT | 11.6 ± 0.25
30 | AAATAACAAAAGAAGGTGCTCATAAAAATTCATACA [GTGCAC_site9864] | 8.51 ± 0.28
31 | ATATATGTACAAATTGTGCGCAATAATTTTGTCTTT | 9.06 ± 0.33
32 | TTTATCAAAATAAATGCACACAAATTGCACATATCT [CACACA_site8281] | 10.31 ± 0.035
33 | CATAAAAATGGATACACACACATAATATATATATAT [CACACA_site3619] | 9.08 ± 0.11
34 | TTAAAATAGATATTAGTGCAAAAAAAAAAAAATAAA | 10.7 ± 0.23
35 | TATATACCACATTGTTGTACGACACATTTACATTTT [XGTACX_site8370] | 8.21 ± 0.57
36 | TATATTATTAATTAAGCACACATTATTTTTATAATA [CACACA_site3982] | 8.54 ± 0.3
37 | ACCTTATTTAGTTATAGTACACAAAGTATTAAACAT [XGTACX_site8418] | 8.46 ± 0.46
38 | ATAAAATAAAACAACACACACGAATGTATAAATATA [CACACA_site4643] | 7.66 ± 0.66
39 | TATGGGTTTATATAGGTGCAATATATGTATATATAA | 11.2 ± 0.59
40 | TAAATATATATATAAGTGCATTATATATATATATAA | 11.2 ± 0.57
41 | TTACAAAAATGTGGTTGTACACAAACAAAAAAAATA [XGTACX_site8506] | 8.35 ± 0.29
42 | TCTTTTTTTTTTATTTGTACTTATTTTTTTCAAAAA [XGTACX_site3403] | 8.24 ± 0.51
43 | TTATAAAAAAAAAAAAAAAAGAAAATGAATTCACGA [CACACA_negctrl_site1248] | 8.19 ± 0.3
44 | AATATTTTATATGTAGTGCATTACTATAGGATTTAT [GTGCAC_site9424] | 11.4 ± 0.74
45 | CAGCTCTTAAAAATTACACACATATACACATATATA [CACACA_site9073] | 7.5 ± 0.54
46 | ATAAAAATGGATGAATATAAAAAAAAAAAAATATAT [CACACA_negctrl_site182] | 7.74 ± 0.59
47 | TATTTTTATAAGAGCATGCACTGTTTAAAATGGTAT | 8.37 ± 0.45
